Experimental data: PubChem BioAssay (NCI)
This is part of a sample that, as a whole, favours compounds with a hit. Of some 83,000 tested, about 20% had one in any assay.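 Percent growth is the endpoint: 0 to 100 indicates growth inhibition (40 means 60% inhibition), 0 means no net growth, and negative values indicate cell death.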 Active and inactive are the calls of the source. The calls were made as follows: active = growth percent below 10; inactive = the rest.

Experiments:
Test in all cases: NCI-60 one-dose screen, 48 h (100 = growth as untreated, 0 = no growth, -100 = all killed)
Settings in all cases: 10 µM unless noted
SK-MEL-2 melanoma = system: SK-MEL-2 melanoma
SN12C renal = system: SN12C renal
UO-31 renal = system: UO-31 renal
TK-10 renal = system: TK-10 renal
ACHN renal = system: ACHN renal
CAKI-1 renal = system: CAKI-1 renal
A498 renal = system: A498 renal
CCRF-CEM leukemia = system: CCRF-CEM leukemia
MOLT-4 leukemia = system: MOLT-4 leukemia
SR leukemia = system: SR leukemia
RPMI-8226 leukemia = system: RPMI-8226 leukemia
OVCAR-8 ovarian = system: OVCAR-8 ovarian
OVCAR-5 ovarian = system: OVCAR-5 ovarian
OVCAR-4 ovarian = system: OVCAR-4 ovarian
SK-OV-3 ovarian = system: SK-OV-3 ovarian
OVCAR-3 ovarian = system: OVCAR-3 ovarian
HS 578T breast = system: HS 578T breast
NCI/ADR-RES ovarian = system: NCI/ADR-RES ovarian
IGROV1 ovarian = system: IGROV1 ovarian

Measured: growth

COc1cc(C2CC(=O)c3c(C)nn(-c4nc5ccccc5[nH]4)c3C2)cc(OC)c1OC (configuration not stated)
inactive: SK-MEL-2 melanoma 91.2% | SN12C renal 75.9% | UO-31 renal 91.1% | TK-10 renal 45.3% | ACHN renal 59.1% | CAKI-1 renal 101% | A498 renal 56.5% | CCRF-CEM leukemia 104% | MOLT-4 leukemia 102% | SR leukemia 87.7% | RPMI-8226 leukemia 92.1% | OVCAR-8 ovarian 25.7% | OVCAR-5 ovarian 90.4% | SK-OV-3 ovarian 17.9% | OVCAR-3 ovarian 67.2% | HS 578T breast 43.1% | NCI/ADR-RES ovarian 64.9%
active: OVCAR-4 ovarian -35.4%

COc1cccc(-n2cc(-c3nc(Nc4cc(C)[nH]n4)c4ccccc4n3)nn2)c1
inactive: SK-MEL-2 melanoma 50.9% | SN12C renal 41% | UO-31 renal 15.4% | TK-10 renal 33.3% | ACHN renal 24% | A498 renal 36.1% | CCRF-CEM leukemia 32.6% | MOLT-4 leukemia 11% | SR leukemia 27.8% | RPMI-8226 leukemia 48.4% | OVCAR-8 ovarian 38.3% | OVCAR-5 ovarian 56.5% | OVCAR-4 ovarian 17.2% | SK-OV-3 ovarian 10.8% | IGROV1 ovarian 18% | OVCAR-3 ovarian 59.4% | HS 578T breast 46.4% | NCI/ADR-RES ovarian 30.6%
active: CAKI-1 renal 2.59%

COc1ccc(CN(c2ccc(C)cc2)C2OC(=O)c3ccccc32)cc1OC (configuration not stated)
inactive: SK-MEL-2 melanoma 95.3% | SN12C renal 99.1% | UO-31 renal 94.3% | TK-10 renal 107% | ACHN renal 95% | CAKI-1 renal 99.1% | A498 renal 79.4% | CCRF-CEM leukemia 91.3% | MOLT-4 leukemia 98.6% | SR leukemia 83.8% | RPMI-8226 leukemia 93.9% | OVCAR-8 ovarian 108% | OVCAR-5 ovarian 89.7% | OVCAR-4 ovarian 103% | SK-OV-3 ovarian 118% | IGROV1 ovarian 116% | OVCAR-3 ovarian 113% | HS 578T breast 102% | NCI/ADR-RES ovarian 96.3%

COc1ccc(N(Cc2cc(OC)c(OC)c(OC)c2)C2OC(=O)c3ccccc32)cc1 (configuration not stated)
inactive: SK-MEL-2 melanoma 21.5% | SN12C renal 52.8% | UO-31 renal 53.5% | TK-10 renal 53.5% | ACHN renal 61.5% | CAKI-1 renal 45.7% | A498 renal 14% | MOLT-4 leukemia 19.2% | SR leukemia 12.1% | RPMI-8226 leukemia 10.6% | OVCAR-8 ovarian 22.1% | OVCAR-5 ovarian 65.5% | OVCAR-4 ovarian 62.7% | SK-OV-3 ovarian 13.3% | HS 578T breast 22.1% | NCI/ADR-RES ovarian 10.1%
active: CCRF-CEM leukemia 9.62% | OVCAR-3 ovarian -18.4%

COc1cc(-c2cnc3nonc3n2)c(OC)c2c1OCO2
inactive: SK-MEL-2 melanoma 98.1% | SN12C renal 100% | UO-31 renal 85.5% | TK-10 renal 107% | ACHN renal 91.6% | CAKI-1 renal 99.1% | A498 renal 88.3% | CCRF-CEM leukemia 85.3% | MOLT-4 leukemia 83.9% | SR leukemia 50.1% | RPMI-8226 leukemia 65.7% | OVCAR-8 ovarian 97.8% | OVCAR-5 ovarian 124% | OVCAR-4 ovarian 75.3% | SK-OV-3 ovarian 105% | IGROV1 ovarian 82.7% | OVCAR-3 ovarian 76.9% | HS 578T breast 105% | NCI/ADR-RES ovarian 99.3%

COc1ccc(C2CC(=O)Nc3c2c(C)nn3-c2nc3ccccc3[nH]2)cc1 (configuration not stated)
inactive: SK-MEL-2 melanoma 100% | SN12C renal 103% | UO-31 renal 34.3% | TK-10 renal 116% | ACHN renal 99.1% | CAKI-1 renal 101% | A498 renal 41.6% | CCRF-CEM leukemia 10.1% | RPMI-8226 leukemia 20.4% | OVCAR-8 ovarian 108% | OVCAR-5 ovarian 112% | OVCAR-4 ovarian 121% | SK-OV-3 ovarian 122% | OVCAR-3 ovarian 18.3% | HS 578T breast 61.7% | NCI/ADR-RES ovarian 96.3%
active: MOLT-4 leukemia -44.6% | SR leukemia -36%

CCOC(=O)/C=C/c1ccc(C(=O)OCC)[nH]1
inactive: SK-MEL-2 melanoma 47% | SN12C renal 80.7% | UO-31 renal 72.1% | TK-10 renal 62.6% | ACHN renal 64.9% | CAKI-1 renal 35.5% | A498 renal 49.8% | CCRF-CEM leukemia 82.8% | MOLT-4 leukemia 75.8% | RPMI-8226 leukemia 75.4% | OVCAR-8 ovarian 62.9% | OVCAR-5 ovarian 75.5% | OVCAR-4 ovarian 108% | SK-OV-3 ovarian 84.8% | OVCAR-3 ovarian 22.6% | HS 578T breast 74%
active: NCI/ADR-RES ovarian 8.24%

COC(=O)C12C3C(=O)N(c4ccc(OC)cc4)C(=O)C3C(c3cn(-c4ccccc4)nc3C)N1[C@H](c1cn(-c3ccccc3)nc1C)[C@@H]1C(=O)N(c3ccc(OC)cc3)C(=O)[C@@H]12 (some centres not stated)
inactive: SK-MEL-2 melanoma 107% | SN12C renal 104% | UO-31 renal 97.1% | TK-10 renal 96.5% | ACHN renal 101% | CAKI-1 renal 91.7% | A498 renal 89.4% | CCRF-CEM leukemia 104% | MOLT-4 leukemia 81.8% | SR leukemia 91% | RPMI-8226 leukemia 106% | OVCAR-8 ovarian 99% | OVCAR-5 ovarian 103% | OVCAR-4 ovarian 108% | SK-OV-3 ovarian 101% | IGROV1 ovarian 107% | OVCAR-3 ovarian 104% | HS 578T breast 106% | NCI/ADR-RES ovarian 97.4%

O=C1Nc2ccccc2/C1=C/C(=N/c1nnc(-c2ccccc2)s1)c1ccccc1
inactive: SK-MEL-2 melanoma 97.4% | SN12C renal 41.8% | A498 renal 106% | OVCAR-8 ovarian 36.8% | OVCAR-5 ovarian 78.9% | OVCAR-4 ovarian 59.2% | SK-OV-3 ovarian 87.3% | HS 578T breast 106% | NCI/ADR-RES ovarian 46.2%
active: UO-31 renal -87.2% | TK-10 renal -39.7% | ACHN renal -54.8% | CAKI-1 renal -10.2% | CCRF-CEM leukemia -45% | MOLT-4 leukemia -24.2% | SR leukemia -23% | RPMI-8226 leukemia -17.5% | OVCAR-3 ovarian -20.2%

CC#Cc1nc2ccccc2c(=O)[nH]1
active: A498 renal -44.8% | RPMI-8226 leukemia 2.5% | OVCAR-3 ovarian 4.22%
inactive: SK-MEL-2 melanoma 45.4% | SN12C renal 35.3% | UO-31 renal 22.9% | TK-10 renal 48% | ACHN renal 28.8% | CAKI-1 renal 54.5% | CCRF-CEM leukemia 19.6% | MOLT-4 leukemia 19.3% | SR leukemia 39.4% | OVCAR-8 ovarian 42% | OVCAR-5 ovarian 76.4% | OVCAR-4 ovarian 18.4% | SK-OV-3 ovarian 112% | IGROV1 ovarian 14% | HS 578T breast 58.7% | NCI/ADR-RES ovarian 55%

NCc1cn2cc(Cl)sc2n1
inactive: SK-MEL-2 melanoma 102% | SN12C renal 105% | UO-31 renal 88.8% | TK-10 renal 92.1% | ACHN renal 102% | CAKI-1 renal 102% | A498 renal 90.8% | CCRF-CEM leukemia 103% | MOLT-4 leukemia 110% | SR leukemia 102% | RPMI-8226 leukemia 106% | OVCAR-8 ovarian 105% | OVCAR-5 ovarian 98% | OVCAR-4 ovarian 100% | SK-OV-3 ovarian 103% | IGROV1 ovarian 109% | OVCAR-3 ovarian 114% | HS 578T breast 113% | NCI/ADR-RES ovarian 111%

CCOC(=O)c1nc(Nc2cc(C)[nH]n2)c2ccccc2n1
inactive: SK-MEL-2 melanoma 89.4% | SN12C renal 97% | UO-31 renal 76.7% | TK-10 renal 77.3% | ACHN renal 73.4% | CAKI-1 renal 37.7% | A498 renal 62.4% | CCRF-CEM leukemia 96.9% | MOLT-4 leukemia 102% | SR leukemia 81.1% | RPMI-8226 leukemia 114% | OVCAR-8 ovarian 111% | OVCAR-5 ovarian 103% | OVCAR-4 ovarian 82.5% | SK-OV-3 ovarian 75.8% | IGROV1 ovarian 76.2% | OVCAR-3 ovarian 97.7% | HS 578T breast 71.4% | NCI/ADR-RES ovarian 114%

Cc1ccc(C2CC3c4ccccc4C2C2CCCCN32)cc1 (configuration not stated)
inactive: SK-MEL-2 melanoma 88.2% | SN12C renal 90.3% | UO-31 renal 91.7% | TK-10 renal 97.1% | ACHN renal 97.8% | CAKI-1 renal 95% | A498 renal 139% | CCRF-CEM leukemia 92.2% | MOLT-4 leukemia 94.8% | SR leukemia 106% | RPMI-8226 leukemia 60.1% | OVCAR-8 ovarian 109% | OVCAR-5 ovarian 96.2% | OVCAR-4 ovarian 82.6% | SK-OV-3 ovarian 91.7% | OVCAR-3 ovarian 67.7% | HS 578T breast 93.3% | NCI/ADR-RES ovarian 94.1%

CCCCCCCCCCCCN1CCCC(C)C1 (configuration not stated)
inactive: SK-MEL-2 melanoma 89.6% | SN12C renal 95.9% | UO-31 renal 60.8% | TK-10 renal 87.9% | ACHN renal 85.4% | CAKI-1 renal 68.7% | A498 renal 104% | CCRF-CEM leukemia 44.7% | MOLT-4 leukemia 63.9% | RPMI-8226 leukemia 64.1% | OVCAR-5 ovarian 88.2% | OVCAR-4 ovarian 68% | SK-OV-3 ovarian 88.3% | OVCAR-3 ovarian 93.3% | HS 578T breast 99.8% | NCI/ADR-RES ovarian 88.2%
active: SR leukemia -13.9%

Cc1ccn2c(-c3csc(Nc4cccc(O)c4)n3)c(C)nc2c1
active: MOLT-4 leukemia -7.6% | SR leukemia -24.8% | RPMI-8226 leukemia -4.74% | SK-OV-3 ovarian -25.2% | OVCAR-3 ovarian -14%
inactive: SK-MEL-2 melanoma 24.2% | SN12C renal 20.8% | UO-31 renal 40.4% | TK-10 renal 57.2% | ACHN renal 26% | CAKI-1 renal 80.6% | A498 renal 64.7% | CCRF-CEM leukemia 23.7% | OVCAR-8 ovarian 40.1% | OVCAR-5 ovarian 38.5% | OVCAR-4 ovarian 36.7% | IGROV1 ovarian 14.1% | HS 578T breast 19.2% | NCI/ADR-RES ovarian 14.4%

COc1c(Cl)cc(Cl)cc1Cl
inactive: SK-MEL-2 melanoma 117% | SN12C renal 100% | UO-31 renal 88.4% | TK-10 renal 109% | ACHN renal 112% | CAKI-1 renal 126% | A498 renal 96.5% | CCRF-CEM leukemia 110% | MOLT-4 leukemia 91.4% | SR leukemia 101% | RPMI-8226 leukemia 118% | OVCAR-8 ovarian 112% | OVCAR-5 ovarian 121% | SK-OV-3 ovarian 107% | IGROV1 ovarian 97.4% | OVCAR-3 ovarian 109% | HS 578T breast 87.8% | NCI/ADR-RES ovarian 112%

COc1cc(-c2c3sc(=O)[nH]c3nc3c2c(=O)[nH]n3C(C)C)cc2c1OCO2
inactive: SK-MEL-2 melanoma 101% | SN12C renal 99.4% | UO-31 renal 96.8% | TK-10 renal 114% | ACHN renal 95.8% | CAKI-1 renal 88.8% | A498 renal 67.1% | CCRF-CEM leukemia 125% | MOLT-4 leukemia 104% | SR leukemia 81.5% | RPMI-8226 leukemia 124% | OVCAR-8 ovarian 108% | OVCAR-5 ovarian 96.6% | OVCAR-4 ovarian 86% | SK-OV-3 ovarian 114% | IGROV1 ovarian 101% | OVCAR-3 ovarian 114% | NCI/ADR-RES ovarian 102%
